# Experimental data taken from paper PMC5540273 (PLoS ONE, 2017).
# How the values were obtained:
# Settings in all cases: concentration: 1 μM, replicates: in singlicate; n = 1
# [1] = tested on: CAMK1
# [2] = tested on: CAMK2A
# [3] = tested on: CAMK2B
# [4] = tested on: CAMK2D
# [5] = tested on: CAMK2G
# [6] = tested on: CAMK4
# [7] = tested on: CAMKK1
# [8] = tested on: CAMKK2
# [9] = tested on: CASK
# [10] = tested on: T1, CDC2L1
# T1 construct: gene CDK11B
# 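Further: KINOMEscan kinase panel screen.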
SMILES,%Inh [1] [%],%Inh [2] [%],%Inh [3] [%],%Inh [4] [%],%Inh [5] [%],%Inh [6] [%],%Inh [7] [%],%Inh [8] [%],%Inh [9] [%],%Inh [10] [%]
CSc1ccc(NC2=C(c3ccc(Cl)cc3)C(=O)NC2=O)cc1 [SB-317658],19,4,0,18,1,12,0,0,0,0
Cc1cc(-c2ccnc(Nc3cccc(C#N)c3)n2)cc(C)c1O [GSK1440913],24,13,11,31,39,0,24,30,0,41
CN(c1ccc(NC(=O)Nc2cccc(Cl)c2)cc1)c1ccnc(N)n1.Cl [GW830707],2,0,0,10,8,14,0,14,7,0
N#Cc1cnc2cc(-c3cnc(CNCCN4CCOCC4)s3)ccc2c1Nc1ccc(Oc2ccccc2)cc1 [GW664114],22,0,0,21,0,0,48,3,15,0
COc1cc(Nc2nccc(N3CCC(NC(=O)Nc4ccc5c(c4)OCO5)C3)n2)cc(OC)c1OC (centres unmarked) [GSK1379766],28,0,0,14,28,0,21,24,4,0
COc1cccc2c(-c3ccncc3)c(-c3ccc(F)cc3)nn12 [GW468513],0,0,0,0,13,0,6,5,0,0
CN1CCN(Cc2ccc(NC(=O)Nc3ccc(N(C)c4ccnc(Nc5ccc(CS(C)(=O)=O)cc5)n4)cc3)cc2)CC1.Cl [GW827654],28,0,0,9,15,0,95.4,28,3,33
CN(c1ccc(NC(=O)N2CCN(CCCN3CCOCC3)CC2)cc1)c1ccnc(Nc2ccc(CS(C)(=O)=O)cc2)n1.Cl [GW830899],0,0,0,1,0,0,19,0,0,2
CNc1nccc(-c2ccc3c(N)n[nH]c3c2)n1 [GSK2206003],24,14,31,33,33,0,10,13,21,10
COc1ccc(NC(=O)c2ccoc2)cc1-c1ccc(C(=O)NCC2CC2)cc1 [GW810437],0,0,0,0,0,19,15,30,13,14
Nc1ncnc2scc(-c3ccc(NC(=O)Cc4cc(F)ccc4F)cc3)c12.O=C(O)C(F)(F)F [SB-731254-M],16,0,0,10,5,0,17,12,21,11
Nc1ncc(-c2ccc3nccc(-c4ccncc4)c3c2)cc1S(=O)(=O)N1CCCCC1 [GSK1693850],18,4,0,0,14,0,24,33,24,0
Fc1cc(Cl)ccc1Nc1ccnc2cc(-c3ccc(CN4CCOCC4)o3)ccc12 [GW560109],0,0,0,0,0,13,0,0,16,0
COC(=O)Nc1nc2ccc(Oc3ccc(NC(=O)Nc4cc(C(F)(F)F)ccc4F)cc3)cc2[nH]1.Cl [GW654607],2,0,0,0,15,0,6,6,12,0
CC(C)NCC(Cc1ccccc1)NC(=O)c1cc(Br)c(-c2ccnc3[nH]ccc23)s1.Cl.Cl (centres unmarked) [GSK1383281],34,0,0,15,15,29,33,19,0,0
O=C(O)C(F)(F)F.O=c1[nH]ccc2nc(N[C@@H]3CCNC3)nc(Nc3ccc4c(c3)S(=O)(=O)CC4)c12 [GSK2181306],82,59,23,55,52,98.5,92.1,40,15,0
CCn1cnc2c(NCc3ccccc3)ncnc21 [SKF-96418],0,0,0,0,0,7,0,1,25,0
O=C(O)C(F)(F)F.O=c1[nH]ccc2nc(N[C@@H]3CCNC3)nc(Nc3cc(Cl)cc(Cl)c3)c12 [GSK2188764],84,71,37,60,57,95.9,75,46,19,1
Cc1ccc(C)c(NC(=O)Nc2ccc(C)c(-c3ccc(C(=O)Nc4ccncc4)cc3)c2)c1 [GSK1398473],8,0,0,0,25,0,12,27,0,0
O=C1NC(=O)C(c2ccccc2Cl)=C1Nc1cccc(Cl)c1 [SB-342409],0,10,0,43,19,47,21,0,39,0
Cl.Cl.NC(CNC(=O)c1cc(Br)c(-c2ccnc3[nH]ccc23)s1)c1ccccc1 (centres unmarked) [GSK1322949],42,45,39,38,48,0,8,29,38,0
CC(C)(C)c1ccc(C(=O)Nc2cn3cc(-n4ccnc4)ccc3n2)cc1,32,18,0,0,12,0,6,7,8,3

SMILES,%Inh [1] [%],%Inh [2] [%],%Inh [3] [%],%Inh [4] [%],%Inh [5] [%],%Inh [6] [%],%Inh [7] [%],%Inh [8] [%],%Inh [9] [%],%Inh [10] [%]
Cc1ccc(Nc2ccnc(Nc3ccc(C)c(F)c3)n2)cc1O.Cl [GW582868],1,96.6,95.3,0,0,0,0,0,13,0
CCNC(=O)/C=C/c1n[nH]c2cc(Sc3ccccc3C(=O)NC)ccc12,7,0,0,17,27,0,10,33,40,10
Cc1ccc(NC(=O)c2ccc(Cl)c(Cl)c2)cc1-c1ccc(C(=O)Nc2ccncc2)cc1 [GSK1398460],27,0,0,7,0,9,0,4,0,2
Cc1cc(-c2c(-c3ccc(F)cc3)ncn2CCCN2CCOCC2)nc(N)n1 [SB-222517],17,0,30,0,8,13,25,0,33,0
O=C(Nc1c(F)cccc1F)c1cc(C(=O)c2ccccc2F)c[nH]1 [GSK1326180],17,2,0,1,8,5,0,0,3,0
Cc1ccc(NC(=O)c2ccnc(N3CCCCC3)c2)cc1-c1ccc(C(=O)NCC2CC2)cc1 [GW775610],0,0,0,0,0,10,0,0,0,6
Nc1cccc(-c2ccc3c(N)n[nH]c3c2)c1 [GSK2193613],29,0,0,11,26,0,2,13,13,7
CC(=O)Nc1cn2nc(Oc3cccc(NC(=O)c4cccc(C(F)(F)F)c4)c3)ccc2n1,19,0,15,1,0,0,0,0,17,7
Cc1cccc(Nc2nc(NCCN)ncc2C(N)=O)c1 [GSK1292139],59,0,0,14,27,0,18,28,13,0
Cc1cccc(Nc2nc(N[C@H]3CCCC[C@H]3N)ncc2C(N)=O)c1.Cl [GSK986310],54,0,0,16,33,72,22,26,56,0
O=C(Nc1n[nH]c2nc(-c3ccccc3)ccc12)C1CC1 [SB-708999],3,0,0,100,17,0,6,13,14,0
Cl.N#CCc1ccc(Nc2nccc(Nc3ccc(Oc4ccccc4)cc3)n2)cc1 [GW639905],10,0,0,0,0,0,0,0,8,0
CS(=O)(=O)c1cccc(CNc2nc(Nc3ccc4c(c3)CCC(=O)N4)ncc2C(F)(F)F)c1,0,0,0,0,0,0,20,9,0,0
COC(=O)Nc1nc2ccc(Oc3ccc(CC(=O)Nc4cc(C(F)(F)F)ccc4F)cc3)cc2[nH]1 [GW680903],2,0,0,1,12,0,0,9,0,0
O=C(Nc1n[nH]c2nc(-c3cccc(O)c3)ccc12)C1CC1 [SB-711805],0,0,0,0,0,0,0,0,0,0
N#CC1(c2cccc(C(=O)Nc3cccc(Oc4ccc5nc(NC(=O)C6CC6)sc5n4)c3)c2)CC1,0,29,26,20,100,2,9,99.6,16,0
COc1cccc(NC(=O)NCCNc2ccnc(Nc3ccc(F)cc3)n2)c1 [GSK1379879],7,0,0,0,14,0,13,3,0,0
COc1cccc(C2=C(Nc3cccc(O)c3)C(=O)NC2=O)c1 [SB-390771],4,17,0,25,34,0,15,28,28,0
COC(=O)Nc1nc2cc(Oc3ccc(NC(=O)Nc4cccc(SC)c4)cc3)ccc2[nH]1.Cl [GW697999],11,18,28,0,12,0,0,0,16,0
Cc1nn2c(=O)cc(N3CCO[C@H](C)C3)nc2n1Cc1cccc(Cl)c1Cl [GSK2373693],0,0,0,10,5,5,20,2,75,0
Cl.Cl.NCC(NC(=O)c1cc(-c2cccnc2)c(-c2ccnc3[nH]ccc23)s1)c1ccccc1 (centres unmarked) [GSK1323434],32,0,0,8,14,0,14,24,30,0
Nc1ncc(-c2cn[nH]c2)c2scc(-c3ccc4c(c3)CCN4C(=O)Cc3ccccc3)c12 [GSK2593067],33,0,0,0,18,0,56,8,13,0
